For 88 compounds, activation results are on record in PubChem BioAssay AID652126 (The Scripps Research Institute Molecular Screening Center, 2013).

The campaign covered roughly 370,000 compounds. About 3,700 (1%) were called active. The list comes from a sample in which actives are over-represented; it also holds similar structures and randomly drawn compounds. Values without a mark were called inactive.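 How the source made its calls: active means activation above the mean over all tested compounds plus 3 SD (cut at about 0.9% in these data); inactive means the rest.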

The subject of this assay is Nuclear hormone receptor DAF-12 (Strongyloides stercoralis). The assay can be described thus: ssDAF-12 driven luciferase reporter activation – cell-based, luminescence, HEK293, GRIP1 co-expression, lit1-tk-luc, primary screen (AID 652126).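 Further: 0% = DMSO-only wells and 100% = 3 µM delta7-dafachronic acid wells.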 As to conditions: HEK293 ssDAF-12/GRIP1 lit1-tk-luc reporter, at 6.8 µM, hits give high values, % of 3 µM dafachronic acid response.
For the compound `Brc1ccc2nc(N3CCCC3)sc2c1`, the activation is 1.8% (active).

Regarding `Cc1cc(Cl)ccc1NNC(=O)c1snnc1C`, the activation was 2.01% (active).

For `CCN(CC)C(=O)CC[C@@H]1CC[C@]2(CCCN(S(=O)(=O)C3CCCCC3)C2)O1`, the activation is -1.11%.

Regarding `C/C(=C\c1ccco1)CN1CCC(N2CCC(C(=O)N3CCOCC3)CC2)CC1`, the activation was 1.16% (active).

As to `O=S(=O)(NC1CCCCC1)c1ccc(F)c2ccccc12`, the activation is -1.61%.

As for `COc1ccccc1CNC(=O)C1CCN(c2nc3ccccc3o2)CC1`, the activation was -1.15%.

Consider `COc1ccc(C(=O)Nc2ccnn2C2CCN(Cc3ccncc3)CC2)cc1`, for which the activation was -0.78%.

`CC(C)Cc1cc(C(=O)Nc2cc(Br)ccc2O)no1`: the activation was -1.29%.

Regarding `CCCC[C@H]1C2CC(OC(=O)NCc3ccccc3)C(C2)[C@H]2CCCCN21` (stereo partly drawn), the activation is -1.06%.

Turning to `Cc1ccc(NC(=O)Nc2cccnc2)cc1`, the activation was 1.08% (active).

For `O=c1onc(-c2cccs2)n1Cc1ccccc1`, the activation was -1.05%.

In the case of `O=C(CSc1nnc(-c2ccccc2)n1Cc1ccco1)Nc1ccccc1-c1ccccc1`, the activation is -1.67%.

Consider `O=c1[nH]c(CCl)nc2cc(-c3ccc(Cl)cc3)sc12`, for which the activation was 1.53% (active).

`COc1ccc(N(CC(=O)N/N=C/c2cccs2)S(=O)(=O)c2ccc(OC)c(OC)c2)cc1`: the activation was -1.66%.

Consider `Cc1ccnc(Nc2nc3ccccc3s2)n1`, for which the activation is 1.25% (active).

Turning to `C#CCN([C@H](C(=O)OC)C(C)CC)S(=O)(=O)c1ccccc1Br` (stereo partly drawn), the activation is -1.85%.

As to `COc1ccc(C(=O)Nc2ccc(-n3nncc3C(C)(C)C)cc2)cc1`, the activation was -1.68%.

For `Cc1ccc(C(=O)N(Cc2ccccn2)CC2CCCO2)cc1` (stereo not drawn), the activation is -0.96%.

As for `COc1ccc(O)c(C(=O)c2cnc3onc(C(C)C)c3c2)c1`, the activation was -0.89%.

With `O=C(NCCc1ccc(C(F)(F)F)cc1)c1ccc2c(c1)OCO2`, the activation was -1.42%.

Turning to `O=C(Nc1ccc2ccccc2c1)Nc1ccc2snnc2c1`, the activation was -0.89%.

As to `c1ccc(Cc2c(-c3ccco3)nc3c4ccccc4ccn23)cc1`, the activation is 3.52% (active).

For `O=C(Nc1ccc(Cl)cc1)C1c2cccc[n+]2CC(=O)N1Cc1ccc2c(c1)OCO2` (stereo not drawn), the activation is 2.86% (active).

Turning to `Cc1ccc(C2=CCN(C)C(=O)N2c2ccc(Cl)cc2)cc1`, the activation was -0.59%.

On to `COC(=O)C1CN(CCc2ccccc2)CCS(=O)(=O)N1Cc1ccc(F)cc1` (stereo not drawn), for which the activation is -0.95%.

On to `COc1ccnc(NC(=S)N2CCN(c3ncc(C(F)(F)F)cc3Cl)CC2)c1`, for which the activation is -1.56%.

On to `CC1CCCCC1NC(=O)c1cc(=O)[nH]c2ccccc12` (stereo not drawn), for which the activation was -0.66%.

Take `Cc1ccc(-n2c(SCC(=O)Nc3ccc(S(=O)(=O)Nc4nccs4)cc3)nnc2-c2ccncc2)cc1`: the activation is -1.76%.

For the compound `CC(C)CNS(=O)(=O)CC1NCCc2ccccc21` (stereo not drawn), the activation was -0.28%.

For the compound `COC(CNC(=O)[C@H](Cc1ccccc1)NC1(C(=O)NC2CCCCC2)CCCCC1)OC`, the activation was -1.29%.

Regarding `O=C(CSc1nnc(COc2ccccc2)n1-c1ccc(Cl)cc1)Nc1ccc2c(c1)OCO2`, the activation was -0.91%.

As to `Cn1c(=O)c2c(nc(NCCNC(=O)c3ccco3)n2Cc2ccccc2F)n(C)c1=O`, the activation is -0.73%.

As to `Cc1cccc(N2CCN(C(=O)C3CCN(S(=O)(=O)c4cnc[nH]4)CC3)CC2)c1C`, the activation was -0.57%.

As for `O=C(CSc1nc2ccccc2s1)NN=Cc1ccc(O)cc1O`, the activation is -1.4%.

For the compound `Cc1nc2ccccc2n1CC(O)c1ccccc1` (stereo not drawn), the activation was -1.14%.

Take `Cc1csc(SCC(=O)Nc2sccc2C#N)n1`: the activation was 0.96% (active).

Regarding `Cc1cccc2c1N(CCOc1ccccc1)C(=O)C2=O`, the activation was -1.52%.

Turning to `CCOC(=O)N1CCC(N2Cc3cccc(C(=O)Nc4ccc(S(=O)(=O)N(CC)CC)cc4)c3C2=O)CC1`, the activation was -1.26%.

With `NC(=O)Nc1ccccc1C(=O)NCCc1ccccc1`, the activation is 1.06% (active).

In the case of `CC(C)Oc1ccc(C(=O)NCC(=O)Nc2ccc3c(c2)CCC3)cc1`, the activation was -0.37%.

With `Nc1[nH]c(/C=C2/CCCCC2n2[nH]c(=O)n(-c3ccccc3)c2=O)c(Cc2ccccc2)[n+]1Cc1ccccc1` (stereo not drawn), the activation is -1.51%.

Turning to `C=CCn1c(=O)c(C(=O)Nc2ncccc2O)c(O)c2ccccc21`, the activation is -0.42%.

For `CN1C(=O)c2cc(NS(C)(=O)=O)ccc2OC[C@@H]2O[C@@H](CC(=O)NCc3ccc(-c4ccccc4)cc3)CC[C@H]21`, the activation was -1.43%.

Regarding `COc1ccc(-c2cc(-c3nnc(SCc4ccc([N+](=O)[O-])cc4)n3N)[nH]n2)cc1`, the activation is -0.73%.

Regarding `CN(Cc1ccc(F)cc1)C(=O)COc1ccc2ccccc2c1`, the activation is -0.45%.

With `COC(=O)[C@@]12CCCCC=C1N(CCc1ccc(Cl)cc1)C(=O)[C@H]2CC(=O)NCc1ccc(OC)c(OC)c1`, the activation is -1.91%.

As for `CC1CC(C)CN(CCCNC(=O)c2csc3c2CCCCC3)C1` (stereo not drawn), the activation was -1.8%.

On to `CC(=O)c1cc(C#N)c(SCC(=O)Nc2nccs2)nc1C`, for which the activation is -0.91%.

Turning to `CN1[C@H](Cc2ccccc2)COc2cccc(N3CCSCC3)c2S1(=O)=O`, the activation was -0.12%.

As for `CCOC(=O)c1c(NC(=O)C2(C)Cc3ccccc3C(=O)O2)sc2c1CCCC2` (stereo not drawn), the activation was -1.31%.

`COc1cccc(N(C)C(=O)[C@@H](C)[C@@H](O)c2ccc3ccccc3c2)c1`: the activation is -1.07%.

On to `CCc1nonc1NC(=O)c1oc2ccc(Cl)cc2c1C`, for which the activation was -0.87%.

With `Cc1ccc(S(=O)(=O)C(C#N)c2nc3ccccc3nc2N2CCCC2)cc1C` (stereo not drawn), the activation is -0.41%.

As to `COC(=O)[C@]12C[C@H](CC(=O)N3CCN(C(=O)C4CC4)CC3)C(=O)N(CCC3=CCCCC3)C1=C[C@H](C(C)C)O[C@@H]2C1CC1`, the activation was -1.07%.

For `CC(NCc1ccco1)C(=O)N1CCCCC1` (stereo not drawn), the activation is -1.35%.

With `Cc1nc(CNc2ncnc3ccc(-c4ccc5c(c4)OCO5)cc23)cs1`, the activation is -1.38%.

As for `CCS(=O)(=O)N1Cc2ccccc2CC1C(=O)Nc1nc2ccc(F)cc2s1` (stereo not drawn), the activation is 0.55%.

For the compound `COc1ccc(C2=Nc3cc(C)ccc3OC2)cc1`, the activation is 1.43% (active).

For the compound `C[C@H](C(=O)N(C)c1ccccc1)[C@@H](O)c1ccc2ccccc2c1`, the activation was -0.52%.

`Cc1nn(CCOc2ccccc2)c(=O)n1-c1ccccc1F`: the activation was 1.79% (active).

`COc1ccc(/C=N/Nc2ncnc3sc4c(c23)CCCC4)cc1O`: the activation was -0.66%.

With `O=C(CNC1CCCCC1)NCC1(c2ccccc2)CCCC1`, the activation is -1.46%.

In the case of `O=S1(=O)c2c(NCc3ccco3)cccc2Oc2ccccc2CN1Cc1cn(Cc2cccc(C(F)(F)F)c2)nn1`, the activation is -1.24%.

`CCC(CO)Nc1cccc2c1S(=O)(=O)N(Cc1cn(Cc3ccccc3C(F)(F)F)nn1)Cc1ccccc1O2` (stereo not drawn): the activation is -1.78%.

For `O=C(c1ccncc1)N1CC[C@H]2[C@H](CCCN2Cc2ccc(F)cc2)C1`, the activation was -0.89%.

As for `O=S(=O)(c1ccccc1)N1CCC(c2nc3ccccc3o2)CC1`, the activation was -1.57%.

Turning to `Clc1ccc(-c2cc(-c3ccccn3)on2)c(Cl)c1`, the activation is 1.28% (active).

For the compound `CC(C)C(=O)Nc1oc(-c2ccccc2)cc1C#N`, the activation was -1.13%.

On to `O=C(Nc1ccn(Cc2ccccc2)n1)c1n[nH]c([N+](=O)[O-])c1Cl`, for which the activation was 1.07% (active).

For the compound `COP(=O)(O)CNC(=O)OCc1ccccc1`, the activation is -0.73%.

In the case of `COc1ccc(C(=O)CC(=O)c2ccc(C)cc2)c(O)c1`, the activation was -1.3%.

Take `CN(Cc1nc2ccccc2s1)C(=O)c1ccc(F)cc1`: the activation was 1.11% (active).

For `Cc1c(C(C)c2ccccc2O)[nH]c2ccccc12` (stereo not drawn), the activation is -0.11%.

With `COC(=O)C1CN(Cc2cn(Cc3ccc(F)cc3)nn2)CCS(=O)(=O)N1Cc1ccc(Cl)cc1` (stereo not drawn), the activation is -2.03%.

For `O=C(c1c[nH]c2ccccc12)N1CCC(Oc2cccnc2)CC1`, the activation is -1.03%.

Regarding `CCN(CC)S(=O)(=O)c1ccc(NC(=O)c2cnc(C)cn2)cc1`, the activation was 1.35% (active).

Regarding `COc1ccc(C(=O)NCc2ccccc2C)cc1S(=O)(=O)NC1CCCC1`, the activation is 0.92% (active).

`Cc1cc(S(=O)(=O)NCc2ccccn2)c(Cl)cc1Cl`: the activation is -1.84%.

As to `COc1ccc(C(=O)OCCN(C)C2CN(Cc3cn(Cc4cccc(C)c4)nn3)S(=O)(=O)C2)cc1OC` (stereo not drawn), the activation is -0.78%.

`NS(=O)(=O)c1ccc2nc(NC(=O)CS(=O)(=O)c3ccc(F)cc3)sc2c1`: the activation was 1.3% (active).

Consider `CCOC(=O)c1c(NC(=S)Nc2ccccc2)sc2c1CCN(C)C2`, for which the activation was -1.34%.

`C=CCN1[C@@H](Cc2ccccc2)COc2cccc(N3CCSCC3)c2S1(=O)=O`: the activation was -1.93%.

For `N#CCCN(C(=O)COC(=O)C1CCN(c2ccc(C(F)(F)F)cn2)CC1)c1ccc(F)cc1`, the activation is -1.01%.

On to `C=C(C)C1CC23C(=O)C4(C(=O)c5ccccc5)C[C@@]5(C)CCC(CC2C1(C)C)(C4=O)C35OC` (stereo partly drawn), for which the activation was -1.03%.

`Cc1cccc(C2c3[nH]c4ccccc4c3CCN2C(=O)c2cc(-c3cccn3C)n[nH]2)n1` (stereo not drawn): the activation was -0.27%.

Take `COc1ccc(Cn2cc(COC(=O)N(C)Cc3ccccc3)nn2)cc1`: the activation is -1.12%.

In the case of `Cc1ccc(Cn2cc(COC(=O)N(C)Cc3ccccc3)nn2)cc1`, the activation is -0.46%.

Take `CC(C)c1ccc(N(C(=O)c2ccco2)C(C(=O)NC2CCCC2)c2cccnc2)cc1` (stereo not drawn): the activation is -0.62%.
